aSyn 5UTR act – Activators via SNCA 5'UTR binding, MLPCN; alpha-synuclein 5'UTR reporter, activators screen; activity score, % (tested at 7.5 µM), hits read low; 7.1% of 300,000 active; AID 1814; in the data active = activity score below about -60%
Of the large screens only hits and unclear results are named; the others gave an inactive call. A selection follows.

O=C(c1ccccc1)c1ccc2cc(O)ccc2c1	aSyn 5UTR act -231
O=C(Nc1cccc(Br)c1)c1ccn[nH]1	aSyn 5UTR act -102.2
CC(=O)Nc1ccc(NC(=O)Nc2ccccc2)cc1	aSyn 5UTR act -70
CCc1cccc2c(C(=O)COC(=O)c3ccc(O)cc3)c[nH]c12	aSyn 5UTR act -109
CCn1ncc(Br)c1C(=O)Nc1ccc2c(c1)OCCO2	aSyn 5UTR act -94
CC(C)(C)C1CCc2sc(-c3nnc(CCl)o3)cc2C1 (centres undefined)	aSyn 5UTR act -64.4
Cc1cc(-c2nnc3n2N=C(c2ccc(F)cc2)CS3)n[nH]1	aSyn 5UTR act -77
COC(=O)c1ccc(COc2ccccc2/C=C(\C#N)C(=O)Nc2ccc(C)cc2)cc1	aSyn 5UTR act -154.2
Cc1ccc(O)c(-c2cc(-c3ccccc3[N+](=O)[O-])[nH]n2)c1	aSyn 5UTR act -94.8
Cc1cccc(-n2ncc3c(NCc4ccccc4)ncnc32)c1	aSyn 5UTR act -140
Nc1c(C(=O)Nc2ccc(Br)cc2)sc2nc(-c3ccco3)ccc12	aSyn 5UTR act -171
COc1cc(NC(=O)C/C(C)=N/NC(=O)c2ccccn2)c(OC)cc1Cl	aSyn 5UTR act -80.3
Cc1cccc(C)c1OCc1cc(C(=O)N2CCC(c3ccccc3)CC2)no1	aSyn 5UTR act -80
Cc1ccc(N(C(=O)Nc2ccccc2)C2=NCC(C)S2)cc1 (centres undefined)	aSyn 5UTR act -62.2
CC(C)Cn1c(=O)c(C(=O)Nc2ccncc2)c(O)c2ccccc21	none
Cc1ccc(NCC(=O)N=Nc2c(O)[nH]c3ccc([N+](=O)[O-])cc23)cc1	aSyn 5UTR act -171.6
O=c1[nH]c2ccccc2nc1-c1cccs1	aSyn 5UTR act -152.1
COc1cc(C(=O)/C=C/c2cccnc2)ccc1O	aSyn 5UTR act -107
O=C1CCCC/C1=C/Nc1ccc2c(c1)OCO2	aSyn 5UTR act -139
Cc1ccc(Nc2ccc(NCc3ccccc3)nn2)cc1C	aSyn 5UTR act -87
CCC1CCCCN1CCCNC(=O)CC1Oc2ccccc2NC1=O (centres undefined)	aSyn 5UTR act -75
CCc1ccc(-c2ccc(SCC(=O)NCC3CCCO3)nn2)cc1 (centres undefined)	aSyn 5UTR act -94
O=C1c2ccccc2S(=O)(=O)N1Cc1nc2ccccc2s1	none
c1ccc2c(Oc3ccc4c(c3)OCO4)nncc2c1	aSyn 5UTR act -71
CN(C)C(=O)c1cc(C(=O)c2ccc(C(F)(F)F)cc2)c[nH]1	aSyn 5UTR act -151
Cc1ccnc(NC(=O)C2CCN(S(=O)(=O)c3ccc(C)c(C)c3)CC2)c1	aSyn 5UTR act -81
CN1CCc2nc(SCC(=O)Nc3ccc(Cl)cc3)c(C#N)cc2C1	aSyn 5UTR act -65
CC1CCN(Cc2c(C(=O)N/N=C/c3cc(Br)ccc3O)nnn2-c2nonc2N)CC1	none
Cc1[nH]c2ccccc2c1N=Nc1ccccc1F	aSyn 5UTR act -122
O=C(Nc1ccc(F)c(Cl)c1)c1nsc(Cl)c1Cl	aSyn 5UTR act -110.4
NC(=O)C1CC(=O)N(c2ccc(OCc3ccc([N+](=O)[O-])cc3)cc2)C1 (centres undefined)	aSyn 5UTR act -128
Cc1ccc(-n2c(C)csc2=N)cc1	aSyn 5UTR act -175
CC(=O)c1c(C)[nH]c(C(=O)Nc2cc(C)cc(C)c2)c1C	aSyn 5UTR act -78
CC(=O)CSc1ncnc2c1cnn2-c1ccccc1	aSyn 5UTR act -157
CCc1ccc(C(=O)Nc2nc3ccccc3[nH]2)cc1	none
COc1ccc(-c2nnc(SCC(=O)N3CCCC3)o2)cc1	aSyn 5UTR act -107
O=C(Nc1ccc2oc(-c3cccc(F)c3)nc2c1)c1ccccc1F	aSyn 5UTR act -120
CCn1c(=O)c2cc(C(=O)NC(C)C)sc2c2ccccc21	aSyn 5UTR act -79.1
CCOC(=O)c1csc(NC(=O)C2CCCCC2)n1	aSyn 5UTR act -103.0
Cn1/c(=N/NC(=O)c2ccccc2Br)sc2ccccc21	aSyn 5UTR act -75.1
CCc1ccc(NC(=O)CSc2nncn2-c2cccnc2)cc1	aSyn 5UTR act -119
COc1ccc(C(=O)Nc2cnc(NC(=O)c3cccs3)cc2C)cc1	aSyn 5UTR act -83
CC1=C(C(=O)Nc2ccccn2)C(c2ccc(Br)cc2)NC(=S)N1 (centres undefined)	aSyn 5UTR act -106
CCN(CC)CCNC(=O)c1ccc2c(c1NCCO)C(=O)c1ccccc1C2=O	none
N#Cc1cc2c([nH]c1=S)CCCCCC2	aSyn 5UTR act -71.3
O=[N+]([O-])c1ccc(N/N=C/c2cccc(O)c2O)cc1	aSyn 5UTR act -170
COc1cccc(COC(=O)Nc2ccccc2F)c1	aSyn 5UTR act -146
C/C(=C\C(=O)c1ccc(Br)cc1)NCc1ccccc1	aSyn 5UTR act -112.8
O=C(Nc1ccc2c(c1)oc1ccccc12)C1CC1	aSyn 5UTR act -138
CCNC(=O)c1sc(-c2ccccc2)nc1C	aSyn 5UTR act -66
Clc1cccc(Nc2nc(-c3ccncc3)cs2)c1	aSyn 5UTR act -159.3
O=C1C(c2ccccc2)=[N+]([O-])c2ccccc21	aSyn 5UTR act -94.3
COc1ccc(OCc2cccc(C(=O)O)c2)cc1	none
COc1cc(SC)ccc1C(=O)Nc1ccccc1	aSyn 5UTR act -184.1

Source: PubChem BioAssay
